Measured values taken from paper PMC4336329 (PLoS ONE, 2015).
The whole screen tested about 310,000 compounds, of which about 14,000 (4.5%) showed an effect of 50% or more. The effect is printed as a negative number. Many of the other results were omitted from the sample, so strong results are more common in it than they were.

target: human ether-à-go-go-related gene (hERG) potassium channel (human, UniProt Q12809); experiment: primary screen, population patch clamp on CHO cells stably expressing hERG; higher = less effect of the substance
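Note: peak tail current of the secondary pulse compared with the same well before compound.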

Chain of human ether-à-go-go-related gene (hERG) potassium channel (Q12809 whole entry, looked up): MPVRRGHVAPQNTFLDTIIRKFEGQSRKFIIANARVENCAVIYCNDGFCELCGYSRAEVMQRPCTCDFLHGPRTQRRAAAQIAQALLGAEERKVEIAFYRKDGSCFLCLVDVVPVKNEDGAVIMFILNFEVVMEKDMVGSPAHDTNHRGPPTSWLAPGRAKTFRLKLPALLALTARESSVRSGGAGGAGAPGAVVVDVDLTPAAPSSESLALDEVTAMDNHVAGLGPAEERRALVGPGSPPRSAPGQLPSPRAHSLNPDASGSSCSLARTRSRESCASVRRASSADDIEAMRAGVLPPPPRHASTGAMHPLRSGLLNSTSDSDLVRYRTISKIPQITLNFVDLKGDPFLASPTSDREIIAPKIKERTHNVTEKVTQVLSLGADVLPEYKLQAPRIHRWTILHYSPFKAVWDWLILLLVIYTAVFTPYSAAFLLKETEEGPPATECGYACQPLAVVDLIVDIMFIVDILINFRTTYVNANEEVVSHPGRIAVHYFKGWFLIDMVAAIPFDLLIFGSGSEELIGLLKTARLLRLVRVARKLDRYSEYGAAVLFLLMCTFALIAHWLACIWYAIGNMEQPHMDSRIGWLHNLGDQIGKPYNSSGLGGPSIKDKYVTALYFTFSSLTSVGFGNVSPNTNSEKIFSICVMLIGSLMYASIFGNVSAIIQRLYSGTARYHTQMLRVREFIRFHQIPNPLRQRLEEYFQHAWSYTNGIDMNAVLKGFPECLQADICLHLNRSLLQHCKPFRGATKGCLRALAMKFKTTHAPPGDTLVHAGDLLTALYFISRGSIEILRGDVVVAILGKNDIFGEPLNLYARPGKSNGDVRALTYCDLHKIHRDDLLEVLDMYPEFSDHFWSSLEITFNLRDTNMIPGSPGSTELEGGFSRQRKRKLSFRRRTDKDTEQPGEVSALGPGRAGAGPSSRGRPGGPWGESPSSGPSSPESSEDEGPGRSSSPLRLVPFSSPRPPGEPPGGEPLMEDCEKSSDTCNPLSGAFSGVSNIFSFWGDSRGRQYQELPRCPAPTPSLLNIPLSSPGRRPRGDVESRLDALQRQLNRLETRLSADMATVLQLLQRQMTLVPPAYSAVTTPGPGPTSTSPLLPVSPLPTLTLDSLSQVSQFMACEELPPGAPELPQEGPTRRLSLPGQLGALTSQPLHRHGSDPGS

| Compound | hERG current change (%, negative = inhibition) at 10uM [%] |
| --- | --- |
| CCc1ccccc1N(CC(=O)NCc1ccco1)C(=O)CCC(=O)Nc1ccccn1 | -7.41 |
| COc1ccccc1CNC(=O)N1CCN(c2ccccc2C)CC1 | 6.36 |
| O=C(c1cccs1)N1CCC(c2ccccc2)C1 (stereo not shown) | -1.16 |
| CCc1cc(CNC(=O)c2ccc(OC3CCN(CCc4ccccc4)CC3)cc2)on1 | -75.5 |
| CC1=CCC(C(=O)O)C(C(=O)Nc2ccc(-c3nc4ccc(C)cc4s3)cc2)C1 (stereo not shown) | 7.8 |
| COc1ccc(Nc2nc(N3CCN(S(=O)(=O)N(C)C)CC3)nc3ccccc23)cc1 | -5.03 |
| CCCc1cc(=O)oc2cc(OCC(=O)NC3CCN(Cc4ccccc4)CC3)ccc12 | -60.2 |
| O=C(Cc1ccccc1F)OCN1C(=O)c2ccccc2C1=O | 21.5 |
| Cc1ccc(C(=O)N/N=C\c2ccc(OC(=O)c3cccc(F)c3)cc2)cn1 | 11 |
| COCCn1c(-c2ccc(OC)c(OC)c2)nc2ccccc21 | -21.6 |
| CCn1c(SCc2nc(-c3ccccc3)no2)nc2ccccc21 | -24.6 |
| COc1cc(OC)c(C(=O)Nc2ccncc2)cc1OC | 7.83 |
| CC1CCN(CCCNC(=O)CCc2nnc3n(CCc4ccccc4)c(=O)c4ccccc4n23)CC1 | -76.8 |
| COc1ccc([C@@H]2CC=C(C(=O)O)CN2S(=O)(=O)c2ccc(Cl)cc2)cc1 | 7.54 |
| Cc1ccc(/C=C2\SC(=S)N(CCC(=O)NNC(=O)c3cccnc3)C2=O)cc1 | 1.06 |
| COc1ccc(-c2cc(C(=O)NCc3cccs3)no2)cc1 | 7.1 |
| COc1cccc(-c2ccc(NC(=O)C3CCCN(Cc4cnn(C)c4C)C3)cc2)c1 (stereo not shown) | 0.939 |
| CN(C)CCCN=Cc1c(O)n(CCc2ccccc2)c(=O)[nH]c1=O | -0.99 |
| Cc1cc(NC(=O)C(=O)NCCN2CCN(C(=O)c3cccs3)CC2)ccc1Br | -63.7 |
| Cc1ccc(C(C)C)c(OCC(O)CN2CCN(CCO)CC2)c1.Cl (stereo not shown) | -13.9 |
| COc1ccccc1CNc1ncnc2c1cnn2-c1ccccc1 | -12.1 |
| CCC1CCCN1Cn1cnc2c([nH]c3ccc(C)cc32)c1=O (stereo not shown) | -67.1 |

| Compound | hERG current change (%, negative = inhibition) at 10uM [%] |
| --- | --- |
| CN1CCN(CCCNC(=O)c2ccc3c(c2)N(Cc2ccccc2)CCS3)CC1 | -23.6 |
| O=C(c1cc(-c2cccc(O)c2)on1)N1CCN(C(c2ccccc2)c2ccccc2)CC1 | 10.8 |
| Cc1sc2ncnc(Sc3nc4ccccc4s3)c2c1C | 5.53 |
| O=C(O)/C=C\C(=O)O.c1ccc(Sc2ccccc2CN2CCCC2)cc1 | -50.7 |
| COCCNC(=O)c1cc(S(=O)(=O)N2CCCCC2)ccc1N1CCOCC1 | 1.23 |
| NC(=S)N=Nc1c(O)n(CCCl)c2ccc(Br)cc12 | -27.4 |
| Cc1ccc([N+](=O)[O-])cc1S(=O)(=O)N1CCN(C)CC1 | 0.51 |
| O=C1CN(C(=O)COc2ccc(F)cc2Br)c2ccccc2N1 | -29.9 |
| CN(CC(=O)Nc1ccc(Cl)c(C(F)(F)F)c1)C(=O)CCCNC(=O)c1ccc(Cl)cc1 | -52.2 |
| CC(=O)Nc1nc(C)c(Oc2ccc(C)cc2)c(=O)[nH]1 | -1.03 |
| COc1cc(CC(=O)N/N=C/c2ccccc2)c([N+](=O)[O-])cc1OC | 0.219 |
| Cc1onc(-c2ccccc2)c1C(=O)Nc1ccc(S(=O)(=O)N2CCOCC2)cc1 | -29.6 |
| Cn1nc([N+](=O)[O-])nc1Oc1ccccc1 | -5.63 |
| Cl.N#C/C=C/N1CCN(Cc2ccc3c(c2)OCO3)CC1 | 1.29 |
| CN1C(=O)c2ccc(C(=O)Nc3ccccc3O)cc2C1=O | 4.6 |
| CCCc1nc2ccccc2c(=O)n1-c1ccc(OC)cc1 | 9.5 |
| O=C(Nc1ccccc1)N1CCN(Cc2ccc3c(c2)OCO3)CC1 | -26.1 |
| Nc1c(N2CCCC2)c2ccccc2oc1=O | 2.82 |
| O=C(Nc1ccc(Br)cc1)C1CCN(C(=O)c2ccco2)CC1 | -14 |
| O=C(CSc1nnc(-c2cccs2)o1)N1CCCCC1 | 2.99 |
| COc1cc(NC(=O)c2csc(-c3ccncc3)n2)cc(C(=O)Nc2cccc(C(F)(F)F)c2)c1 | -48.7 |
